Calls of active or inactive are those of the source. How the source made its calls: active means hit-call score of the fitted dose curve at least 0.9, where 1 is the maximum; inactive means score below 0.9.
Key:
[1] = target: Transcription factor E2F1 (Homo sapiens) (UniProt Q01094); test: ATG_E2F_CIS: Attagene CIS-FACTORIAL HepG2 Assay for human E2F Transcription Factor 1 (AID 2282935); settings: HepG2 Attagene cis-reporter, E2F reporter RNA transcripts; actives raise or lower the signal
Method in brief: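 Transient MRTU transfection of HepG2; 24 h compound exposure; RNA → oligo(dT) RT → PCR → FAM label → HpaI cut → CE fluorescence. Gain/loss of signal fit against DMSO.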

[2] = ATG_E_Box_CIS: Attagene CIS-FACTORIAL HepG2 Assay for human Enhancer Box (E-box) (AID 2282936); settings: HepG2 E-box cis-reporter transcription, actives raise or lower the signal
Method in brief: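 Transiently transfected HepG2, endogenous TF-driven reporters, 24 h dosing. Readout: RT-PCR plus capillary electrophoresis of fluorescent reporter fragments. Gain or loss of signal fitted bidirectionally against DMSO baseline.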

[3] = ATG_EGR_CIS: Attagene CIS-FACTORIAL HepG2 Assay for human Early Growth Response 1 (EGR1) (AID 2282938); settings: HepG2 Attagene CIS-FACTORIAL EGR reporter mRNA; actives raise or lower the signal
Method in brief: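 Fluorescent capillary-electrophoresis signal of reporter cDNA fragments serves as read-out. HepG2 cells bear transiently transfected cis-promoter reporter units and are exposed 24 h; gain- or loss-of-signal is fitted against DMSO.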

[4] = ATG_M_19_CIS: Attagene CIS-FACTORIAL HepG2 Assay for M19 Transcription Factor (Internal Marker) (AID 2282939); settings: HepG2 Attagene CIS-FACTORIAL M19 internal marker reporter; actives raise or lower the signal
Method in brief: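 Internal marker readout, fitted in both directions against DMSO, from HepG2 cells carrying transfected cis-element reporter constructs; RT-PCR and capillary electrophoresis of reporter mRNA after 24 h exposure.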

[5] = ATG_ERE_CIS: Attagene CIS-FACTORIAL HepG2 Assay for Estrogen Response Element (ERE) (AID 2282940); settings: HepG2 ERE cis-reporter, Attagene RNA transcript; actives raise or lower the signal
Method in brief: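 After 24 h compound treatment, RNA from transfected HepG2 cells was reverse-transcribed, reporter cDNA PCR-amplified, FAM-labelled, HpaI-cut and resolved by capillary electrophoresis. ERE-driven cis reporter transcripts reflect endogenous factors; gain or loss scored against DMSO.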

[6] = ATG_Ets_CIS: Attagene CIS-FACTORIAL HepG2 Assay for human Erythroblast Transformation Specific (ETS) (AID 2282941); settings: HepG2 ETS cis-reporter transcription, actives raise or lower the signal
Method in brief: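 RT-PCR/capillary electrophoresis fluorescence read-out of reporter mRNA; HepG2 transient multi-reporter transfection; 24 h compound exposure; gain or loss of signal fitted bidirectionally relative to DMSO.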

[7] = target: Hepatocyte nuclear factor 3-beta (Homo sapiens) (UniProt Q9Y261); test: ATG_FoxA2_CIS: Attagene CIS-FACTORIAL HepG2 Assay for human Forkhead box A2 (FOXA2) (AID 2282942); settings: HepG2 cis-reporter transcription factor activity, 24 h; actives raise or lower the signal
Method in brief: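 Fluorescence signal of reporter cDNA fragments, separated by capillary electrophoresis, reflects endogenous transcription factor activity in transfected HepG2 after 24 h. Both increases and decreases fitted against DMSO.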

[8] = ATG_FoxO_CIS: Attagene CIS-FACTORIAL HepG2 Assay for human Forkhead box O (FoxO) (AID 2282943); settings: HepG2 Attagene cis-reporter, FoxO element, mRNA; actives raise or lower the signal
Method in brief: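 Read-out: fluorescence of 6-FAM-labelled reporter cDNA fragments resolved by capillary electrophoresis. Transiently transfected HepG2 cells were dosed for 24 h; activity fitted in both directions relative to DMSO controls.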

[9] = ATG_GATA_CIS: Attagene CIS-FACTORIAL HepG2 Assay for human GATA Binding Protein (AID 2282944); settings: HepG2 GATA cis-element reporter, Attagene multiplex mRNA; actives raise or lower the signal
Method in brief: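 Reporter transcripts from a GATA cis-regulated unit, among multiplexed reporters in transfected HepG2 cells, were measured by RT-PCR with capillary electrophoresis after 24 h dosing. Induction or loss scored relative to DMSO.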

[10] = ATG_GLI_CIS: Attagene CIS-FACTORIAL HepG2 Assay for human Zinc Finger Protein GLI1 (AID 2282945); settings: HepG2, Attagene cis-factorial reporter mRNA, GLI element; actives raise or lower the signal
Method in brief: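 Transiently transfected HepG2 cells report endogenous transcription factor activity via cis-element-driven reporter units. After 24 h compound exposure, reporter mRNA was measured by RT-PCR with capillary electrophoresis; bidirectional fitting against DMSO baseline.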

[11] = ATG_GRE_CIS: Attagene CIS-FACTORIAL HepG2 Assay for human Glucocorticoid Response Elements (GRE) (AID 2282947); settings: HepG2 GRE cis-reporter, Attagene multiplex mRNA; actives raise or lower the signal
Method in brief: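 Read-out: fluorescent reporter-transcript fragments separated by capillary electrophoresis after RT-PCR. Transiently transfected HepG2 cells carrying cis-element-driven reporter units were dosed for 24 h; gain or loss of signal fitted against DMSO control.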

[12] = ATG_ISRE_CIS: Attagene CIS-FACTORIAL HepG2 Assay for human Interferon Regulatory Factor 1 (IRF1) binding to an Interferon-Stimulated Response Element (ISRE) (AID 2282948); settings: HepG2 ISRE cis-reporter (Attagene), mRNA transcription readout; actives raise or lower the signal
Method in brief: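 Read-out: fluorescent RT-PCR products resolved by capillary electrophoresis, reporting endogenous transcription factor activity via ISRE-driven reporter mRNA in transfected HepG2 cells dosed for 24 h; gain or loss fitted relative to DMSO.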

[13] = ATG_M_32_CIS: Attagene CIS-FACTORIAL HepG2 Assay for M32 Transcription Factor (Internal Marker) (AID 2282949); settings: HepG2 Attagene cis-factorial M32 reporter, mRNA; actives raise or lower the signal;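 further: background control marker of the multiplexed CIS panel rather than a real target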
Method in brief: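 Transient MRTU transfection of HepG2; 24 h compound treatment; TriZol RNA, oligo(dT) RT, reporter PCR, 6-FAM primer extension, HpaI cut, CE. Gain/loss of signal vs DMSO.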

[14] = ATG_M_06_CIS: Attagene CIS-FACTORIAL HepG2 Assay for M06 Transcription Factor (Internal Marker) (AID 2282950); settings: HepG2 Attagene CIS-FACTORIAL M06 internal marker reporter; actives raise or lower the signal
Method in brief: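 Serves as a background control readout. Transfected HepG2 exposed to compounds for 24 h, then reporter transcripts quantified by fluorescent RT-PCR and capillary electrophoresis. Both directions fitted against DMSO baseline.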

[15] = target: Hypoxia-inducible factor 1-alpha (Homo sapiens) (UniProt Q16665); test: ATG_HIF1a_CIS: Attagene CIS-FACTORIAL HepG2 Assay for human Hypoxia Inducible Factor 1 (HIF1A) (AID 2282951); settings: HepG2 Attagene cis-factorial HIF1a reporter transcription; actives raise or lower the signal
Method in brief: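 Endogenous-TF cis reporter readout, human HepG2 cells, 24 h incubation; mRNA detected via RT-PCR and capillary electrophoresis fluorescence; DMSO-normalised bidirectional fitting.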

[16] = target: Heat shock factor protein 1 (Homo sapiens) (UniProt Q00613); test: ATG_HSE_CIS: Attagene CIS-FACTORIAL HepG2 Assay for human Heat Shock Transcription Factor 1 (HSE) (AID 2282953); settings: HepG2 HSE cis-reporter, Attagene RNA transcription; actives raise or lower the signal
Method in brief: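 Endogenous transcription factor activity in transiently transfected HepG2, read as reporter mRNA by RT-PCR with fluorescent capillary electrophoresis after 24 h. Gain or loss of signal fitted versus DMSO baseline.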

[17] = ATG_MRE_CIS: Attagene CIS-FACTORIAL HepG2 Assay for human Metal Responsive Element (MRE) (AID 2282954); settings: HepG2 MRE cis-reporter transcription, Attagene multiplex; actives raise or lower the signal
Method in brief: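 RT-PCR/capillary electrophoresis readout of reporter mRNA, 24 h post-dosing, in HepG2 cells transfected with multiplexed cis-regulated reporter constructs. Gain or loss of signal fitted bidirectionally against DMSO baseline.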

[18] = target: Hepatocyte nuclear factor 6 (Homo sapiens) (UniProt Q9UBC0); test: ATG_HNF6_CIS: Attagene CIS-FACTORIAL HepG2 Assay for human Hepatocyte Nuclear Factor 6 (HNF6) (AID 2282952); settings: HepG2 Attagene cis-factorial HNF6 reporter transcription; actives raise or lower the signal
Method in brief: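 Readout: fluorescent reporter-transcript fragments resolved by capillary electrophoresis after RT-PCR, reflecting endogenous factor activity in transfected HepG2. Exposure 24 h. Gain or loss of signal fitted bidirectionally against DMSO.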

[19] = target: Bile acid receptor (Homo sapiens) (UniProt Q96RI1); test: ATG_IR1_CIS: Attagene CIS-FACTORIAL HepG2 Assay for human Nuclear Receptor Subfamily 1 Group H Member 4 (NR1H4), IR1 submotif (AID 2282946); settings: IR1 reporter transcription, actives raise or lower the signal
Method in brief: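 Fluorescence of capillary-separated, HpaI-digested RT-PCR reporter products gave IR1-element mRNA induction in HepG2 cells 24 h after dosing. Endogenous transcription factors drove the cis-regulated reporters; activity was fitted bidirectionally against DMSO.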

Measured: AC50

Sequence of Heat shock factor protein 1 (Homo sapiens) (Q00613 whole entry, looked up): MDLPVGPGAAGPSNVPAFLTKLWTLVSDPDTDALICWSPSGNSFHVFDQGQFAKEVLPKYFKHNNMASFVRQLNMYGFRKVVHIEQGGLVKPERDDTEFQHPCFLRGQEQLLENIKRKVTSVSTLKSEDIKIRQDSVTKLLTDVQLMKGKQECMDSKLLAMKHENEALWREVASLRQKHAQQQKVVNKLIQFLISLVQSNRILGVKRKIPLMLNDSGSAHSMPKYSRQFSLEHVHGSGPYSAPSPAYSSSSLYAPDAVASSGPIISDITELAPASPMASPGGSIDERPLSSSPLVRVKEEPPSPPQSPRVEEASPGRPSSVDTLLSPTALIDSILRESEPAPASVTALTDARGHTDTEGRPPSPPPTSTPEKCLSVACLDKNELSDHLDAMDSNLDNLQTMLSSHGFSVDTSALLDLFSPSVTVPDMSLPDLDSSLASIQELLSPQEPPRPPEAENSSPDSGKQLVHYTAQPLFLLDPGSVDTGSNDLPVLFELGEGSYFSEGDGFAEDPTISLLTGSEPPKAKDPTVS
Sequence of Bile acid receptor (Homo sapiens) (Q96RI1 whole entry, looked up): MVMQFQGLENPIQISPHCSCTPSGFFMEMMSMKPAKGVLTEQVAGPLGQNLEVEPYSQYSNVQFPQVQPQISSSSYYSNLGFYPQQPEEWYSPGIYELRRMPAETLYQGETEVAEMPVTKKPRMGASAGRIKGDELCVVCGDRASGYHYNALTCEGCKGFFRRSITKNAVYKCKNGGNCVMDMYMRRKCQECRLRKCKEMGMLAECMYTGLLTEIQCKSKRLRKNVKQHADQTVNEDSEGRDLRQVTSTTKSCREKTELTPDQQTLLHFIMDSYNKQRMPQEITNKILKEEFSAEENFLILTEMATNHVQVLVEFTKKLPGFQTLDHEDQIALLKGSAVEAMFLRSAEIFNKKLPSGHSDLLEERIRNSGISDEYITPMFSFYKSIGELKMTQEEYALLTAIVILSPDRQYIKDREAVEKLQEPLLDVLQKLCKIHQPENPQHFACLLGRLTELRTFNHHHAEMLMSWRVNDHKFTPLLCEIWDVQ
Sequence of Hypoxia-inducible factor 1-alpha (Homo sapiens) (Q16665 whole entry, looked up): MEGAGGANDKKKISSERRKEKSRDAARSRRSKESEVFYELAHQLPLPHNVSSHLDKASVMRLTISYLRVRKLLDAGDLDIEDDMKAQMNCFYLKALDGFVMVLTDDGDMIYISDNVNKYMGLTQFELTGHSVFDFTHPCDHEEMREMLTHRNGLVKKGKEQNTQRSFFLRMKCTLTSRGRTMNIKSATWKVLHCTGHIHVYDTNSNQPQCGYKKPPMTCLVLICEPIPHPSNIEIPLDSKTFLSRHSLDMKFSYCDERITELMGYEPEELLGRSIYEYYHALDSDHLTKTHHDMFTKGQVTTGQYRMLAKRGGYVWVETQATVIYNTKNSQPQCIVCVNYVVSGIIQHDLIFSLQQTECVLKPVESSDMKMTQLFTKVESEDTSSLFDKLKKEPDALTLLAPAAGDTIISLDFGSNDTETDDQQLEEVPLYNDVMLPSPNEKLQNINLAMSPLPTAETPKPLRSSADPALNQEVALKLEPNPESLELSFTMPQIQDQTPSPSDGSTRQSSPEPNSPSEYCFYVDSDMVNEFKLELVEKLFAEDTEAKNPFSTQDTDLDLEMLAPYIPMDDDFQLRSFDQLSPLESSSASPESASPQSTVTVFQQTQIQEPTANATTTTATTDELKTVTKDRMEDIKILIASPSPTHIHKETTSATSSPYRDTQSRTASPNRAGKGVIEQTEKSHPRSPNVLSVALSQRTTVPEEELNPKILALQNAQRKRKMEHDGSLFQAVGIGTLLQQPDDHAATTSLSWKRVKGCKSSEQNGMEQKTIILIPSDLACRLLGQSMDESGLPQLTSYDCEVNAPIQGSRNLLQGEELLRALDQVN
Sequence of Hepatocyte nuclear factor 6 (Homo sapiens) (Q9UBC0 whole entry, looked up, the tested form may be a part): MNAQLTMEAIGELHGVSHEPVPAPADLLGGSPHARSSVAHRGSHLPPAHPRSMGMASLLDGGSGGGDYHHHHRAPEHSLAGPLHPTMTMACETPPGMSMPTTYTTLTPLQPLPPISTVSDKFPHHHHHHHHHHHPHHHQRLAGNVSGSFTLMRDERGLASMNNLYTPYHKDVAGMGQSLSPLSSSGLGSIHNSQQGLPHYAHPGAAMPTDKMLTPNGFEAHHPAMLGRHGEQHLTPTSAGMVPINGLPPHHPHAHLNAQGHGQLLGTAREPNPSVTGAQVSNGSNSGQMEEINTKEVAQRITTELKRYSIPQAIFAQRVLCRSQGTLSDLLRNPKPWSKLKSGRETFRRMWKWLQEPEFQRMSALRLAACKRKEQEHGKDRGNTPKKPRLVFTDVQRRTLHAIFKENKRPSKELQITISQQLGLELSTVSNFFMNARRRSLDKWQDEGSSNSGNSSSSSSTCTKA
Sequence of Transcription factor E2F1 (Homo sapiens) (Q01094 whole entry, looked up): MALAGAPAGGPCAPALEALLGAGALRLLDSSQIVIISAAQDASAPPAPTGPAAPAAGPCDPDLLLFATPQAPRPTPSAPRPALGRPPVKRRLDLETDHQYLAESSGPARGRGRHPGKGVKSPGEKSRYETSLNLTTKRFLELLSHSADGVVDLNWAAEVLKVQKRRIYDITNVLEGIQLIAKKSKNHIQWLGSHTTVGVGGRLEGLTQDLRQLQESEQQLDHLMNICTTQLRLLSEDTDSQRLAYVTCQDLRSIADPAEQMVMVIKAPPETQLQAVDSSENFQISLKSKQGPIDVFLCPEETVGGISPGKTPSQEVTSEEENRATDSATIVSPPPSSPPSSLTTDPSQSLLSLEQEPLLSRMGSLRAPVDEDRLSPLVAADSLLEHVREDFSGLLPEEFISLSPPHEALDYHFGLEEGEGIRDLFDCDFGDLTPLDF
Sequence of Hepatocyte nuclear factor 3-beta (Homo sapiens) (Q9Y261 whole entry, looked up, the tested form may be a part): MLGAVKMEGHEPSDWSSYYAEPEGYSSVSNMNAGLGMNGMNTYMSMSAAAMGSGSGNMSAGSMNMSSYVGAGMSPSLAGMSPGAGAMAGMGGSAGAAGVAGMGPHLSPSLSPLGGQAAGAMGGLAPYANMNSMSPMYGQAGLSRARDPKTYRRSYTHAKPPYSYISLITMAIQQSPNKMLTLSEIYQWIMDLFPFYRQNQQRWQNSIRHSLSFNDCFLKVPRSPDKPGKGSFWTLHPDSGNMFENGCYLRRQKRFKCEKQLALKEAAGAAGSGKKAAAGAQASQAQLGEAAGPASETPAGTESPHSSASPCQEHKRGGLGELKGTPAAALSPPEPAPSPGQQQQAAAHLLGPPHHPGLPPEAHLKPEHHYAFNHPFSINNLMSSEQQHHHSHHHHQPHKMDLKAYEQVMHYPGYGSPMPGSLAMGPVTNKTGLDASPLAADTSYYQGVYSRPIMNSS

[N-]=[N+]=[N-]
not listed: [18] | [19]
inactive: all other assays above

CCOC(=O)c1ccccc1C(=O)OCC
not listed: [19]
inactive: all other assays above

O=P(OCC(Br)CBr)(OCC(Br)CBr)OCC(Br)CBr (configuration not stated)
active: [3] 7.19 µM | [12] 10.3 µM | [15] 16.3 µM | [17] 24.9 µM
not listed: [9] | [18]
inactive: all other assays above

CC(C)CBr
not listed: [16]
inactive: all other assays above

COCCOCCO
not listed: [3] | [9] | [11] | [16] | [19]
inactive: all other assays above

c1cc2c3c(cccc3c1)CC2
not listed: [16] | [19]
inactive: all other assays above

O=[N+]([O-])c1ccccc1
not listed: [5] | [16] | [19]
inactive: all other assays above

Oc1ccc(I)cc1
active: [5] 23.7 µM
not listed: [18]
inactive: all other assays above

COC(=O)C(F)(F)C(F)(F)OC(F)(C(F)(F)F)C(F)(F)OC(F)=C(F)F (configuration not stated)
not listed: [5]
inactive: all other assays above

CC(=O)CCc1ccc2c(c1)OCO2
not listed: [9]
inactive: all other assays above

C=CC(=O)OCC(CC)(COC(=O)C=C)COC(=O)C=C
active: [1] 100 µM | [2] 22 µM | [3] 26.6 µM | [19] 8.23 µM | [12] 42.4 µM | [17] 9.05 µM
not listed: [16]
inactive: all other assays above

O=C(O)C=CC(F)(C(F)(F)F)C(F)(F)F
not listed: [5]
inactive: all other assays above

From PubChem BioAssay (EPA / NIEHS)
